Hits are enriched below; roughly 8% of the tested compounds scored in any of these assays.
SW480 rerep: A quantitative high throughput screen for small molecules that induce DNA re-replication in SW480 colon adenocarcinoma cells | actives 1.8% (n = 340,000) | SW480 DNA re-replication, Hoechst DNA content imaging, 48 h | Potency, µM (series often up to 46.1 µM), inactives show at the top dose re-replication activation, most hits filed as activators; further: % of control where 0% means no effect; nearly all actives have a fitted effect of over 55% in size
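Treated cells incubate 48 hr (37 C, 5% CO2), are stained 40 min with Hoechst, and nuclear fluorescence is enumerated; a rise in nuclei with high DNA signal marks re-replication.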
HT1080-NT tox: qHTS for induction of synthetic lethality in tumor cells producing 2HG: qHTS for the HT-1080-NT fibrosarcoma cell line; HT-1080-NT fibrosarcoma viability, CellTiter-Glo ATP luminescence, 48 h; Potency, µM (highest dose often 46.1 µM), for the others: top-dose activity, negative = less viability, actives largely listed as cytotoxic; actives 1.6% (n = 360,000); AID 686970, 2013;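 further: NT is the 2HG producing partner of a matched IDH1 knockdown line; 0% = DMSO-treated cells and -100% = media-only wells without cells; nearly all actives have a fitted effect of over 55% in size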
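Luminescent CellTiter-Glo readout after 48 hours of compound exposure at 37 degrees C defined viability of HT-1080-NT cells. Activity was normalized to DMSO wells and cell-free media wells; concentration-response curves were fitted and assigned curve classes.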
HT1080 IDH1KD tx: qHTS for induction of synthetic lethality in tumor cells producing 2HG: qHTS for the HT-1080-IDH1KD cell line. Potency, µM (series often up to 46.1 µM), without a hit: at the highest dose activity, negative = toxicity, most hits filed as cytotoxic. AID 686971, 2013. actives 2% (n = 360,000). HT-1080 IDH1 knockdown viability, ATP luminescence, 48 h;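 further: 0% = DMSO wells and -100% = cell-free medium wells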
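Luminescent ATP read-out (CellTiter-Glo, 10 min at room temperature) after 48 h compound exposure at 37 °C gave viability of IDH1-knockdown HT-1080 cells. Activity was normalised to DMSO and cell-free wells, then fitted as concentration-response curves.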
KB-3-1 tox: qHTS assay for MDR1-selective chemotherapeutics: Primary screen using the parental adenocarcinoma cell KB-3-1. KB-3-1 viability, CellTiter-Glo ATP luminescence, 72 h. Potency, µM (series often up to 46.1 µM), actives largely listed as cytotoxic. actives 1.4% (n = 400,000); further: on the % scale 0 is the no-effect control and ±100 the full control effect; nearly all actives have a fitted effect of over 60% in size
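Parental KB-3-1 adenocarcinoma cells in phenol-red-free DMEM with 10% FBS were pin-treated with compounds at several concentrations, incubated 72 h at 37 °C, and viability read by CellTiter-Glo luminescence; concentration-effect curves were fitted after normalization.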
MCF10A rerep: A quantitative high throughput screen for small molecules that induce DNA re-replication in MCF 10a normal breast cells; MCF 10A DNA re-replication, Hoechst nuclear intensity, 48 h; Potency, µM (highest dose often 46.1 µM), for inactives: at the top dose activity, positive = re-replication, usual class: activators; actives 2.9% (n = 350,000); AID 624296, 2012; further: % of control where 0% means no effect; nearly all actives have a fitted effect of over 50% in size
KB-V1 cytotox: qHTS assay for MDR1-selective chemotherapeutics: Primary screen using the drug-selected MDR subline cells KB-V1; KB-V1 MDR cells viability, CellTiter-Glo, 72 h; Potency, µM (doses to about 46.1 µM), hits mostly cytotoxic; actives 3.4% (n = 400,000); AID 1347076, 2019; further: on the % scale 0 is the no-effect control and ±100 the full control effect; nearly all actives have a fitted effect of over 60% in size
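KB-V1 cells (P-gp-expressing MDR subline of KB-3-1) in phenol-red-free DMEM with 10% FBS were exposed to library compounds over a concentration series for 72 h at 37 degrees C. Viability read by CellTiter-Glo luminescence; concentration-effect curves fitted after normalization.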
Starred values were filed as active, the others as inactive. The call rests on the fitted dose curve; in most records, active means well fitted curve in the direction sought with a large enough effect; inconclusive means small, poorly fitted or top-dose-only effect, or another doubt; inactive means no such curve, though single readings can be large; an effect the other way counts as inactive or inconclusive. Potency means the concentration at half of the fitted maximal effect.

How did CC1(C(=O)NCc2cccs2)Cc2c(-c3ccc(C(N)=O)cc3)ccnc2O1 (stereo not given) do in these assays?
HT1080-NT tox: inconclusive; HT1080 IDH1KD tx: 15µM*; KB-3-1 tox: 15µM*; KB-V1 cytotox: inactive

What do the screens show for `Cc1ccc(Nc2ncccc2C(=O)O)cc1C`?
SW480 rerep: -31%; HT1080-NT tox: 1%; HT1080 IDH1KD tx: -2%; KB-3-1 tox: inactive; MCF10A rerep: 5%; KB-V1 cytotox: inactive

Results for Cn1nc(C(=O)Nc2ccc(F)c(Cl)c2)c2c1-c1ccccc1S(=O)(=O)C2 ?
KB-3-1 tox: inactive; KB-V1 cytotox: inactive

What do the screens show for `CCC[C@H]1COCCS(=O)(=O)N1Cc1ccc(F)cc1`?
KB-3-1 tox: inactive; KB-V1 cytotox: inconclusive

What do the screens show for `O=C(C[n+]1csc2ccccc21)c1ccc(I)cc1`?
KB-3-1 tox: inactive; KB-V1 cytotox: inactive

What do the screens show for `CCCCOC(=O)c1ccc(NS(=O)(=O)c2c(C)nc3scc(C)n3c2=O)cc1`?
KB-3-1 tox: inactive; KB-V1 cytotox: 8.2µM*

What do the screens show for `N#CC1C(=O)c2ccccc2C1c1ccccc1` (stereo not given)?
SW480 rerep: 18µM*; HT1080-NT tox: inconclusive; HT1080 IDH1KD tx: 12µM*; KB-3-1 tox: inactive; MCF10A rerep: 15µM*; KB-V1 cytotox: inactive

Results for Cc1csc[n+]1CC(=O)c1ccccc1 ?
KB-3-1 tox: inactive; KB-V1 cytotox: inactive

Results for CC(C)CCn1c(N)c(S(=O)(=O)c2cccs2)c2nc3ccccc3nc21 ?
SW480 rerep: inconclusive; HT1080-NT tox: 22µM*; HT1080 IDH1KD tx: inconclusive; KB-3-1 tox: inactive; MCF10A rerep: 16%; KB-V1 cytotox: 21µM*

What do the screens show for `O=Cc1ccc(O)cc1`?
KB-3-1 tox: inactive; KB-V1 cytotox: inactive

What do the screens show for `CC(C)(C)C(=O)Cn1ncc(N2CCCC2)c(Br)c1=O`?
SW480 rerep: -1%; HT1080-NT tox: 3%; HT1080 IDH1KD tx: 3%; KB-3-1 tox: inactive; MCF10A rerep: 2%; KB-V1 cytotox: inactive

Results for O=C(NNc1ccc([N+](=O)[O-])cc1)c1ccco1 ?
SW480 rerep: -9%; HT1080-NT tox: -1%; HT1080 IDH1KD tx: -9%; KB-3-1 tox: inactive; MCF10A rerep: 1%; KB-V1 cytotox: inactive

Results for c1ccc(N2OCC3Cn4c(nc5ccccc54)C32)cc1 (stereo not given) ?
SW480 rerep: -55%; HT1080-NT tox: -3%; HT1080 IDH1KD tx: 6%; KB-3-1 tox: inactive; MCF10A rerep: -1%; KB-V1 cytotox: inactive

Results for COc1ccc(Cl)cc1NC(=O)Cn1c(=O)n(Cc2ccco2)c(=O)c2cccnc21 ?
KB-3-1 tox: inactive; KB-V1 cytotox: inactive

How did COc1cc(C2CC(=O)Nc3cc(C)c(C)cc32)cc(OC)c1OC (stereo not given) do in these assays?
SW480 rerep: inconclusive; HT1080-NT tox: inconclusive; HT1080 IDH1KD tx: inconclusive; KB-3-1 tox: 9.2µM*; MCF10A rerep: inconclusive; KB-V1 cytotox: 16µM*

Results for CCN(CC)c1ccc(N=Cc2ccc([N+](=O)[O-])o2)cc1 ?
SW480 rerep: 2.3µM*; HT1080-NT tox: 18µM*; HT1080 IDH1KD tx: inconclusive; KB-3-1 tox: 18µM*; MCF10A rerep: 23µM*; KB-V1 cytotox: inactive

Results for O=C(Cn1cnc([N+](=O)[O-])c1)Nc1cc(Oc2ccc(Cl)cc2Cl)cc([N+](=O)[O-])c1 ?
SW480 rerep: inconclusive; HT1080-NT tox: 21µM*; HT1080 IDH1KD tx: inconclusive; KB-3-1 tox: inconclusive; MCF10A rerep: inconclusive; KB-V1 cytotox: inactive

How did O=Nc1ccc(NO)c2ccccc12 do in these assays?
HT1080-NT tox: inconclusive; HT1080 IDH1KD tx: 16µM*; KB-3-1 tox: inconclusive; KB-V1 cytotox: inconclusive

What do the screens show for `Clc1ccc(-c2c[n+](Cc3cccc(Cl)c3)c3n2CCC3)cc1`?
SW480 rerep: 10%; HT1080-NT tox: -26%; HT1080 IDH1KD tx: inconclusive; KB-3-1 tox: 6.5µM*; MCF10A rerep: 17%; KB-V1 cytotox: inactive

What do the screens show for `CC1=CC2=NC(=O)/C(=C/c3cccs3)C(=N)N2O1`?
SW480 rerep: -3%; HT1080-NT tox: -2%; HT1080 IDH1KD tx: 12%; KB-3-1 tox: inactive; MCF10A rerep: 5%; KB-V1 cytotox: inactive

How did CCN1CCN(c2ccc(NC(=O)c3cccc(OCc4ccccc4)c3)cc2)CC1 do in these assays?
SW480 rerep: inconclusive; HT1080-NT tox: -24%; HT1080 IDH1KD tx: inconclusive; KB-3-1 tox: inconclusive; MCF10A rerep: inconclusive; KB-V1 cytotox: inconclusive

What do the screens show for `CCn1c(SCC(=O)Nc2cc(Cl)ccc2OC)nc2c([nH]c3ccccc32)c1=O`?
KB-3-1 tox: inactive; KB-V1 cytotox: inactive

Results for COc1ccc(/C=N/NC(=O)c2ccc(CN3C(=O)c4cccc5cccc3c45)cc2)cc1O ?
SW480 rerep: -84%; HT1080-NT tox: inconclusive; HT1080 IDH1KD tx: -4%; KB-3-1 tox: inactive; MCF10A rerep: 16µM*; KB-V1 cytotox: inactive

What do the screens show for `COCCCNc1nc2c(-c3ccc(Cl)cc3)nnn2c2ccccc12`?
SW480 rerep: 11%; HT1080-NT tox: -7%; HT1080 IDH1KD tx: -3%; KB-3-1 tox: inactive; MCF10A rerep: inconclusive; KB-V1 cytotox: inactive

How did CC1(O)CC(c2ccc(Cl)cc2)=NN1C(=O)c1ccc([N+](=O)[O-])cc1 (stereo not given) do in these assays?
SW480 rerep: inconclusive; HT1080-NT tox: 10µM*; HT1080 IDH1KD tx: 16µM*; KB-3-1 tox: inconclusive; MCF10A rerep: inconclusive; KB-V1 cytotox: inconclusive

Source: PubChem BioAssay (National Center for Advancing Translational Sciences (NCATS))
